The values that follow come from the supplement of paper PMC10849652.

The full data set covers some 7,900 targets. This sample favours those with a hit. About 0.6% of all pairs of compound and target were hits. Values without a mark were called inactive.

Chain of UniProt Q9NX74 (Q9NX74 whole entry, looked up): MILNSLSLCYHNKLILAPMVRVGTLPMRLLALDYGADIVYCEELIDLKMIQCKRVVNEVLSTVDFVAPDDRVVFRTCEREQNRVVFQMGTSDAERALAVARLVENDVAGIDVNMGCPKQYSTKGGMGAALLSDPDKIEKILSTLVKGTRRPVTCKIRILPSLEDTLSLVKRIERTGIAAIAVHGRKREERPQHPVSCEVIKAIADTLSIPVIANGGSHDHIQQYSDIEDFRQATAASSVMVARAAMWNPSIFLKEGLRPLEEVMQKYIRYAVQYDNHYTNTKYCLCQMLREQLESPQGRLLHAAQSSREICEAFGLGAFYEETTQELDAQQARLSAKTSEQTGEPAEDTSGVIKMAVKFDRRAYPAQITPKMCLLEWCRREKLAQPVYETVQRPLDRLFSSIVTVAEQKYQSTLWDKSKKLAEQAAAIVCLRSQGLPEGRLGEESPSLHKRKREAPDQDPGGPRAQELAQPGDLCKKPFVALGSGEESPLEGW
Chain of UniProt Q9BW60 (Q9BW60 whole entry, looked up): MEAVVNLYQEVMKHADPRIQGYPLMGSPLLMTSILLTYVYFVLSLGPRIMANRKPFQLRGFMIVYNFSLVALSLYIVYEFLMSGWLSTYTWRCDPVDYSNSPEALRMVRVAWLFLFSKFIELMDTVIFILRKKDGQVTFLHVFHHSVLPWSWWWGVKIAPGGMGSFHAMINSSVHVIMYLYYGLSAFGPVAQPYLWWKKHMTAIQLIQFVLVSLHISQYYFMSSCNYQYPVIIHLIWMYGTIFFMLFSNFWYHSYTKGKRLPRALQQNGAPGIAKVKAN
Chain of UniProt O43237 (O43237 whole entry, looked up): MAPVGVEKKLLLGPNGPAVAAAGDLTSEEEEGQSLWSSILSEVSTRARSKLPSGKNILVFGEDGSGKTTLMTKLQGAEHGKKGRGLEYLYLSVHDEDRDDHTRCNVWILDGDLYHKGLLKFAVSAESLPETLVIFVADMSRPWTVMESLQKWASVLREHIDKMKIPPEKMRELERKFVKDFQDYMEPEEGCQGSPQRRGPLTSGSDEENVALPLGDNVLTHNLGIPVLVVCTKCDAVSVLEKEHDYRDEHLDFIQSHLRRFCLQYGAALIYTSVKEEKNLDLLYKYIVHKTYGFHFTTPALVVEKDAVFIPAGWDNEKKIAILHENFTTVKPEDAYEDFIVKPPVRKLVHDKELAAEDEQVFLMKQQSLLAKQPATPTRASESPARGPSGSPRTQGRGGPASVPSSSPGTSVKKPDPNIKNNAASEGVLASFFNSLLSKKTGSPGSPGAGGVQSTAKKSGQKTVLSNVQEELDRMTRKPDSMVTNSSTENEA
Chain of UniProt Q01780 (Q01780 whole entry, looked up): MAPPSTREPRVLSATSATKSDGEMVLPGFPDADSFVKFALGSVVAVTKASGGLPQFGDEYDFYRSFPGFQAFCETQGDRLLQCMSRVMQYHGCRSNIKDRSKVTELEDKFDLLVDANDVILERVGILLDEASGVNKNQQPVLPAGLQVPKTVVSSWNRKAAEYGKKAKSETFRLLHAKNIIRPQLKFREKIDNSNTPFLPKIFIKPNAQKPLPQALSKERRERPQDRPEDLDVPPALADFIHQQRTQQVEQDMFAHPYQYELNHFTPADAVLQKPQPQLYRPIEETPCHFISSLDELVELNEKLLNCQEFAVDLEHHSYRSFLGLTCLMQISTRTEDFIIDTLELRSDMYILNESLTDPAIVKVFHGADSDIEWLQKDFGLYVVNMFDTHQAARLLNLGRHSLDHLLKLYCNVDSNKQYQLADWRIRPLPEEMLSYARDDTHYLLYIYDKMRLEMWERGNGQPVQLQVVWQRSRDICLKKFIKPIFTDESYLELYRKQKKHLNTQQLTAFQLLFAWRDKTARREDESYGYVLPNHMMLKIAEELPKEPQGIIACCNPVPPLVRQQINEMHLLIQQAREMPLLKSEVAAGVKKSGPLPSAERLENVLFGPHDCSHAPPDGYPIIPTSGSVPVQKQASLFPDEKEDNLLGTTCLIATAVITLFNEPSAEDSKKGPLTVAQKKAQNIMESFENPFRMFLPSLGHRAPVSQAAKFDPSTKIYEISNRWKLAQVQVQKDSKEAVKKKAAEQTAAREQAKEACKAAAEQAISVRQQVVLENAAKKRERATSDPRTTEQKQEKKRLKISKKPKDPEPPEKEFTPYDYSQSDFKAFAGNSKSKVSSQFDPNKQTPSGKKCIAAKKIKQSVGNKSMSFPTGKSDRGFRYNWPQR
Chain of UniProt Q8N128 (Q8N128 whole entry, looked up): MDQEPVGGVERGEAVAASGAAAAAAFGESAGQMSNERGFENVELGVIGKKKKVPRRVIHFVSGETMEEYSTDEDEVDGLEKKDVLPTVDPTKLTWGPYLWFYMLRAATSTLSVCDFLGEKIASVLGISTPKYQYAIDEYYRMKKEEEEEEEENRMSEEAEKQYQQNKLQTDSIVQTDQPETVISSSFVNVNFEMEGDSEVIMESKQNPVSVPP
Chain of UniProt Q9UER7 (Q9UER7 whole entry, looked up): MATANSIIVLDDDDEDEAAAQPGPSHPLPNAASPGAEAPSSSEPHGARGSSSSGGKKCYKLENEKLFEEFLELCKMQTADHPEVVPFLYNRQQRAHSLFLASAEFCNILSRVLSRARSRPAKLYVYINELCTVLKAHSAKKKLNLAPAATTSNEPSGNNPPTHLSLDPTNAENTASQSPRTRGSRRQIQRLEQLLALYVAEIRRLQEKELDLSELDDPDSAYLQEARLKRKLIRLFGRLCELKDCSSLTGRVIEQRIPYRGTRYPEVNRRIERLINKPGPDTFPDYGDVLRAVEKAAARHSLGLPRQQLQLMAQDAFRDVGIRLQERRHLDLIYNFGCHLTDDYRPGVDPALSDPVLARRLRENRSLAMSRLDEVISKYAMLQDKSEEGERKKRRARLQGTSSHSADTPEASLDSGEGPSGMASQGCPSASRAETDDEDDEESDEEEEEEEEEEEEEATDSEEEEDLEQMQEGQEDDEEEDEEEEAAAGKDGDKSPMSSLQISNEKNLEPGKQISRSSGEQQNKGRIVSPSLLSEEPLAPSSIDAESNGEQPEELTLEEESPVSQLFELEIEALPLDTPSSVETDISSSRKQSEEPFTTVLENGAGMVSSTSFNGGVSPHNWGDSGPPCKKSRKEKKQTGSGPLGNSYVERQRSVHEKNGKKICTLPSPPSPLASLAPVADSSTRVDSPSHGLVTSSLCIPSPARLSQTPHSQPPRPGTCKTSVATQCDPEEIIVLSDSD
Chain of UniProt Q14689 (Q14689 whole entry, looked up): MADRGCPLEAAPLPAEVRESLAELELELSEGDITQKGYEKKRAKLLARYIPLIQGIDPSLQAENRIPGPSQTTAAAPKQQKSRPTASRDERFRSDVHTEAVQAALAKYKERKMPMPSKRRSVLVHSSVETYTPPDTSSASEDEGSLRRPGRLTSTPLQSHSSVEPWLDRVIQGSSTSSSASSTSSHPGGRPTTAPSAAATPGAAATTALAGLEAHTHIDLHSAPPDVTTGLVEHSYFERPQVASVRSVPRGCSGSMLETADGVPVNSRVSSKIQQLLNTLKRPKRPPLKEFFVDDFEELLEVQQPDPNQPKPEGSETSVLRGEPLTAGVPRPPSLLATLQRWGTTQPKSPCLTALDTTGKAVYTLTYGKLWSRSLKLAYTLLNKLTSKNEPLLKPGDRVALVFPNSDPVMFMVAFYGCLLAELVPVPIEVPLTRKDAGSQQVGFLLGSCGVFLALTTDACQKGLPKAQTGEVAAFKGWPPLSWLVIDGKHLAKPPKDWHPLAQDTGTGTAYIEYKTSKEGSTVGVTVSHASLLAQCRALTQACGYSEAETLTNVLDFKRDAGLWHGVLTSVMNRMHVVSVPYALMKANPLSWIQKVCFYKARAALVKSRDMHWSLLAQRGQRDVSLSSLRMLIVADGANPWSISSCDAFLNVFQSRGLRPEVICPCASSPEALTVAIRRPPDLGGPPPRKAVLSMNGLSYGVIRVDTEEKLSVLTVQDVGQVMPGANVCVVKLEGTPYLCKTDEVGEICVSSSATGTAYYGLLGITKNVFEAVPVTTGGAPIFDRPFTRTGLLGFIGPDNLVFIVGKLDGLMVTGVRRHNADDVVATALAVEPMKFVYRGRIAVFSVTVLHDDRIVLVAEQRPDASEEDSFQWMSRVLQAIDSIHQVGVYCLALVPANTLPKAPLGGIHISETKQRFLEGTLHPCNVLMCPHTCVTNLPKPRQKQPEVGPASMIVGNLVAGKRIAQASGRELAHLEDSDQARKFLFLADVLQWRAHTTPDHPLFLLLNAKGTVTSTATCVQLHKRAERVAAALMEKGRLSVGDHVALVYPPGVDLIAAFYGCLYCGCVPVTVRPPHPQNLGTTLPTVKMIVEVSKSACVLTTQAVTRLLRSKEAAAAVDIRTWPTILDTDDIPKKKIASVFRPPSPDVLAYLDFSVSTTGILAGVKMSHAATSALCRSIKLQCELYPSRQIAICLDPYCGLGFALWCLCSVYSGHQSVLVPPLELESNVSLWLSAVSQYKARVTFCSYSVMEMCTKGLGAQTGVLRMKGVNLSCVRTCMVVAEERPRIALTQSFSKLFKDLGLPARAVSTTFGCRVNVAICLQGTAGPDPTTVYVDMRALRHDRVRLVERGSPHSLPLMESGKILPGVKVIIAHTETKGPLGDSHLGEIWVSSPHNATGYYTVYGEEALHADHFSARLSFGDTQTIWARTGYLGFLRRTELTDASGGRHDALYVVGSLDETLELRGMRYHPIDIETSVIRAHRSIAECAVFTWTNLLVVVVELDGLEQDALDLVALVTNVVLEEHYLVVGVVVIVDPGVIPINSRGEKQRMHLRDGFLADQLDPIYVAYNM
Chain of UniProt P50402 (P50402 whole entry, looked up): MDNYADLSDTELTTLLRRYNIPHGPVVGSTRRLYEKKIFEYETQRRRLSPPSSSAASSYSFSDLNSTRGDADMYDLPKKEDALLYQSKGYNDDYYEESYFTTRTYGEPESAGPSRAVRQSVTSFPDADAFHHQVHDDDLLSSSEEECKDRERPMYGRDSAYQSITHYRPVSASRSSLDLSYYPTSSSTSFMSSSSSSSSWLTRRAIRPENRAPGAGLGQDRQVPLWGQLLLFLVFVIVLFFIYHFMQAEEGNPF

Compound in the test: c1cn2cc(-c3ccc4cn[nH]c4c3)nc(Nc3ccc(N4CCOCC4)cc3)c2n1 [entospletinib]
The test is described as follows: log2 fold change, soluble protein after heating vs DMSO (PISA); higher = thermal stabilisation; K562 cells, 10 uM, 30 min; active = over 0.2 and 3.5 SD of the protein, either way, in both replicates (recomputed). In short, it runs like this:
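For each measurement, 10 μM compound was applied for 30 min to K562 cells at 2×10^6 cells/mL. Aliquots were heated for 3 min across 48°C-58°C, pooled, and extracted in PBS with 0.5% NP-40 at 4°C; the supernatant after 21,000xg for 90 min was soluble protein. This was quantified by TMTpro 16plex LC-MS/MS with channel sums equalised, and thermal stability was reported relative to control samples from duplicates, on a log2 fold-change scale.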
In the case of EEF1A1 (UniProt P68104), the log2 fold change is 0.046. As for DNAH10 (UniProt Q8IVF4), the figure is -0.132; as for DTWD2 (UniProt Q8NBA8), 0.127.

On to DTWD1 (UniProt Q8N5C7), for which the log2 fold change is 0.039. DAXX (UniProt Q9UER7): the log2 fold change was -0.025. As for ELAC1 (UniProt Q9H777), the figure is 0.069. Next, DYNC1LI2 (UniProt O43237): -0.005. Next, DHX40 (UniProt Q8IX18): -0.055.

Turning to DIP2A (UniProt Q14689), the log2 fold change was -0.128.

EGLN1 (UniProt Q9GZT9): the log2 fold change was 0. As for ESS2 (UniProt Q96DF8), the log2 fold change is 0.118. As for ELOVL1 (UniProt Q9BW60), the figure is -0.007; as for EOGT (UniProt Q5NDL2), 0.005; as for ECPAS (UniProt Q5VYK3), -0.025.

As to DNAJC24 (UniProt Q6P3W2), the log2 fold change was 0.186. With ERLIN1 (UniProt O75477), the log2 fold change is -0.049. Next, CYFIP1 (UniProt Q7L576): -0.018; DCAF10 (UniProt Q5QP82): 0.307. As for DHRS7B (UniProt Q6IAN0), the figure is 0.134; as for EED, A0A5F9ZI63, 0.037; as for EMD (UniProt P50402), 0.102. As for EIF4G3 isoform 3 (UniProt O43432), the figure is 0.118; as for DPYSL2 (UniProt Q16555), -0.015; as for DBR1 (UniProt Q9UK59), 0. DUS2 (UniProt Q9NX74): the log2 fold change was -0.063. Take FAM177A1 isoform 2 (UniProt Q8N128): the log2 fold change was 0.05. For the target EXOC1 (UniProt Q9NV70), the log2 fold change is -0.035. Next, CTSC (UniProt P53634): -0.047; FAM118A (UniProt Q9NWS6): 0.248. Next, EXOSC10 (UniProt Q01780): 0.1; FADS1, A0A0A0MR51: 0.055; DDB1 (UniProt Q16531): 0.001. Next, FAM160A2 isoform 2 (UniProt Q8N612): 0.039. On to FAM118B (UniProt Q9BPY3), for which the log2 fold change is -0.011.
